# The whole screen tested about 320,000 compounds, of which about 2,100 (0.66%) were called active. Roughly 53% stayed inconclusive and do not appear here. Calls follow the shape of the dose curve; as a rule, active = well fitted inhibition curve with a large enough effect in the signal ratio, with a control signal flat (not every such curve was filed as active); inconclusive = small, poorly fitted or top-dose-only effect, or effect the other way, or a change in a side signal; inactive = flat fitted curve, though single readings scatter; the % refers to the signal ratio. The list comes from a sample in which actives are over-represented; it also holds similar structures and randomly drawn compounds.
# Assay: qHTS Assay for Lipid Storage Modulators in Drosophila S3 Cells;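 as to cell number change: cells counted by Cell Tracker Red CMTPX staining in the red channel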; as to lipid storage change, negative = inhibition: % is scaled to controls: 0 for no effect and ±100 for the full control effect
# Settings: BODIPY lipid droplet fluorescence, 18-24 h, cells fed with added oleic acid; cell number change: measured here: cell count max response; series mostly up to 46.1 µM; lipid storage change, negative = inhibition: at the top concentration
# In short: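 Drosophila S3 cells got compounds at several concentrations plus oleic acid (400 uM solution). Laser-scanning cytometry with 488 nm excitation read lipid droplets at 500-530 nm and cells at 575-640 nm. Percent activity was relative to 20 uM Triacsin C.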
# Potency is read from the fitted curve at half-maximal effect.
Structure (SMILES),"lipid storage change, negative = inhibition",cell number change [%],Potency,outcome
CCCN(c1ccccc1C(=O)O)S(=O)(=O)c1ccc2c(c1)n(C)c(=O)n2C,7.64% (inactive),4.38,,
CC(=O)N1CCN(C(=S)c2ccc(Cl)cc2)CC1,,-11.3,,inactive
CCc1nnc(SCC(=O)Nc2nccs2)n1CC,2.94% (inactive),1.52,,
COc1ccc(NC(=O)c2cc(Cl)ccc2Cl)c([N+](=O)[O-])c1,18.3% (inactive),-6.66,,
CCOC(=O)N1CCN(C(=O)CCSc2ccc(Cl)cc2)CC1,1.95% (inactive),-8.05,,
O=C(NNc1nc2c(F)cccc2s1)c1cc(=O)c2ccccc2o1,,-1.04,,inactive
Cc1cc(C)c(OCCCCN(C)Cc2ccccc2)c(C)c1,,-22,7.31 µM (active),
CCOc1ccc(CCNC(=O)c2ccc(OCc3c(C)noc3C)cc2)cc1OCC,,14.1,11.6 µM (active),
CN1c2ccccc2C(O)=C(C(=O)Nc2ccccc2)S1(=O)=O,15.4% (inactive),,,
Cc1cc(SC(C)C(=O)Nc2c(C)n(C)n(-c3ccccc3)c2=O)nc2ccccc12 (stereo not drawn),-14.6% (inactive),-14.4,,
CCCCN(c1ccccc1)S(=O)(=O)c1cccc2cccnc12,,,,inactive
COc1ccc(CCNC(=O)C2CCN(C(=O)c3ccc(Br)cc3)CC2)cc1,,-9.49,5.8 µM (active),
O=C(COC(=O)c1cccnc1Cl)Nc1cccc(S(=O)(=O)N2CCCCC2)c1,-4.42% (inactive),-11.8,,
O=C(Nc1ccc2nc3n(c(=O)c2c1)CCCCC3)c1ccccn1,7.43% (inactive),-14.9,,
COc1ccc(-c2csc3ncn(-c4ccccc4)c(=O)c23)cc1OC,1.51% (inactive),-7.4,,
COc1cn(-c2ccccc2)nc1C(=O)OCC(=O)Nc1ccc(C)c(C)c1,8.1% (inactive),-22.3,,
Cc1ccc(NC(=O)CSc2nnc(CNC(=O)c3ccco3)o2)cc1,-12.8% (inactive),,,
O=C(CCN1C(=O)/C(=C/c2ccc(F)cc2)SC1=S)N[C@@H](CO)Cc1ccccc1,,-1.15,29.1 µM (active),
CCn1c(SCC(=O)Nc2nccs2)nnc1-c1cc2cccc(OC)c2o1,,-5.05,1.84 µM (active),
O=C(CCCN1C(=O)/C(=C/c2cccs2)SC1=S)NNC(=O)c1ccccc1O,,-24.1,6.51 µM (active),
COc1ccc(C=O)cc1Oc1nc(Cl)ncc1F,21.6% (inactive),5.61,,
O=C(c1ccc([N+](=O)[O-])o1)N1CCOCC1,,-1.55,,inactive
CCOc1ccccc1NC(=S)NC1CC2CCC1C2 (stereo not drawn),8.44% (inactive),6.16,,

Structure (SMILES),"lipid storage change, negative = inhibition",cell number change [%],Potency,outcome
CSc1nsc(SCC(=O)N2CCc3ccccc32)n1,,-10.2,,inactive
COc1ccc(CCC(=O)Nc2cccc(S(=O)(=O)N(C)C)c2)cc1OC,-18.4% (inactive),15.7,,
Cc1nc(N2CCCCC2)sc1C(=O)c1cccc([N+](=O)[O-])c1,-23.7% (inactive),-2.77,,
Cc1cccc(-n2ncc3c2CCCC3NC(=O)CCN2CCCCO2)c1C (stereo not drawn),,-4.74,,inactive
COC(=O)CNC(=O)C12CC3(C)CC(C)(CC(C)(C3)C1)C2,-1.63% (inactive),-2.27,,
Cc1ccc(/C=N/NC(=O)Cc2c(F)cccc2Cl)s1,,13.4,,inactive
Cc1noc(C)c1COC(=O)c1cc(S(=O)(=O)N2CCOCC2)ccc1F,16% (inactive),4.32,,
CC(=O)c1c(C)[nH]c2ccccc2c1=O,-26.9% (inactive),-9.21,,
CCN(CC)c1nc2n(c(=O)n1)CCN2CC,,14.9,5.17 µM (active),
O=C(CN1CCN(c2ccc(O)cc2)CC1)Nc1cc(S(=O)(=O)N2CCCC2)ccc1Cl,4.5% (inactive),-1.92,,
CN(C)S(=O)(=O)Nc1ccccc1F,-12.4% (inactive),-0.564,,
CCc1ccc(S(=O)(=O)/N=C2\C=C(Nc3ccc(O)cc3)C(=O)c3ccccc32)cc1,-100% (inactive),15.8,,
C[C@H](NC(=O)c1nc[nH]c1C(=O)NCc1ccccc1)C(=O)OC(C)(C)C,-10.5% (inactive),-10.1,,
CSc1nc(-c2ccc(Cl)cc2)c(C#N)c(=O)[nH]1,0.0192% (inactive),-0.138,,
COc1ccc(N2C(=S)NC3CS(=O)(=O)CC32)cc1 (stereo not drawn),4.54% (inactive),0.125,,
Cc1nc(SCC(=O)NC(=O)NCCC(C)C)c2c(-c3cccs3)csc2n1,3.29% (inactive),8.46,,
Cc1occc1C(=O)N1CCN(S(C)(=O)=O)CC1,1.26% (inactive),15.2,,
COC(=O)C1(Cc2cc(-c3cccc(Br)c3)no2)CCN(C(=O)OC(C)(C)C)CC1,36% (inactive),7.19,,
CCOCCOc1cccc(C(=O)NC(c2ccccc2)C(C)C)c1 (stereo not drawn),-3.66% (inactive),13.4,,
Cc1cccc(NC(=O)CCNC(=O)c2ccccc2Cl)n1,,,,inactive
COc1cc(C(=O)Nc2ccccc2C(=O)NCc2cccnc2)cc(OC)c1OC,,-22.9,,inactive
CC(C)(C)OC(=O)N/N=C/c1cccc([N+](=O)[O-])c1,-1.02% (inactive),14.2,,
COc1ccc(/C=C/C(=O)N2CCN(c3ccccn3)CC2)c(OC)c1OC,-3.76% (inactive),5.19,,

Structure (SMILES),"lipid storage change, negative = inhibition",cell number change [%],Potency,outcome
Cc1cccc(N(CC(=O)NC2CC3CCC2C3)S(=O)(=O)c2ccccc2)c1 (stereo not drawn),,-12.9,20.6 µM (active),
Cc1ccc(S(=O)(=O)c2cc3c(=O)n4cc(C)ccc4nc3n(CC3CCCO3)c2=N)cc1 (stereo not drawn),10.8% (inactive),-5.73,,
NS(=O)(=O)c1ccc(NC(=O)CSC2=NC(=O)C(c3ccccc3)C(=O)N2)cc1 (stereo not drawn),-4.72% (inactive),-0.978,,
Cc1ccc(CSCC(=O)N(C)CC(=O)Nc2ccc(C)cc2)cc1,0.736% (inactive),15.6,,
COc1ccc(S(=O)(=O)N(C)c2ccc(C(N)=O)cc2)cc1,,,18.4 µM (active),
CNC(=O)COC(=O)c1c2c(nc3ccccc13)CCC2,0.527% (inactive),-0.369,,
O=C(O)c1cccc2c3c([nH]c12)CCCC3,-7.44% (inactive),23.1,,
CCC(=O)Nc1ccc(NC(=O)CSc2nc3cc4c(cc3cc2C)CCC4)cc1,,0.207,,inactive
CN(CC(=O)OCC(=O)c1c(N)n(C)c(=O)n(C)c1=O)S(=O)(=O)c1ccc(Cl)cc1,-4.29% (inactive),-11.5,,
CCn1cc(C2=NOC(C(=O)Nc3ccc4c(c3)OCO4)C2)c(C)n1 (stereo not drawn),,-25.4,7.31 µM (active),
COc1ccc(Nc2ccc([N+](=O)[O-])cn2)cc1,19.4% (inactive),13.2,,
COc1ccc(OC)c(-c2cc(C(=O)N3CCN(c4ncccn4)CC3)c3ccccc3n2)c1,,-4.49,,inactive
COCCn1c(=O)[nH]c2cc(C(=O)N3CCN(c4ccccc4F)CC3)ccc2c1=O,,-14.1,11.6 µM (active),
COc1cccc(C(=O)COc2cccc(NC(=O)c3cccc([N+](=O)[O-])c3)c2)c1,,20,18.4 µM (active),
COc1ccc(-c2noc(-c3ccccc3C(=O)Nc3cccc(OC)c3)n2)cc1,13.9% (inactive),2.43,,
CCn1c(=O)n(CC)c2cc(N3CCCC3)c(NC(=O)c3ccc(C)cc3)cc21,,-23.8,,inactive
CCCN1CCc2c(sc(NC(=O)c3ccc(S(=O)(=O)N(C)c4ccccc4)cc3)c2C(N)=O)C1,,-20.7,13 µM (active),
C=Cc1ccc(COC(=O)c2cn(CC)c3nc(C)ccc3c2=O)cc1,,,,inactive
Cc1ccc(Cn2nnc3c(=O)[nH]c(C4CCN(S(=O)(=O)c5ccccc5)CC4)nc32)cc1,-14.5% (inactive),,,
COc1ccc(CCNCc2c(OC)ccc3ccccc23)cc1OC,-2.82% (inactive),20.1,,
CC(C)CNC(=O)NC(=O)COC(=O)C1CSC2(c3ccc(F)cc3)CCC(=O)N12 (stereo not drawn),-8.94% (inactive),5.71,,
Fc1ccccc1CNc1ccc(Cl)cc1,12.9% (inactive),-4.41,,
Cc1cc(C(=O)NCc2ccccc2)no1,-20.2% (inactive),,,

Structure (SMILES),"lipid storage change, negative = inhibition",cell number change [%],Potency,outcome
CCS(=O)(=O)Nc1cccc(-c2ccc3nnc(C)n3n2)c1,,-5.54,,inactive
CCN(C(=O)COC(=O)CCCOc1ccccc1)c1c(N)n(Cc2ccccc2)c(=O)[nH]c1=O,-0.952% (inactive),-12.5,,
COc1cccc(N2CCN(C(=O)CN3C(=O)NC4(CCCC4)C3=O)CC2)c1,,,,inactive
COc1ccc(OC)c(CCNC(=O)Cn2cccc2C(=O)c2ccccc2C)c1,3.63% (inactive),3.16,,
COc1ccc(C(=O)NCCCCNC(=O)c2ccc(OC)c(OC)c2)cc1OC,17.3% (inactive),11.4,,
O=C(O)c1c2c(nc3ccc(Cl)cc13)CCC2,,,0.0517 µM (active),
O=C(Nc1ccc(N2CCOCC2)cc1)C1CCCN(S(=O)(=O)c2cccc(C(F)(F)F)c2)C1 (stereo not drawn),9.49% (inactive),2.4,,
CCCCn1nnnc1SCC(=O)NCc1ccco1,,0.128,23.1 µM (active),
CC1(C)C2CCC(C2)C1(C)NC(=O)CNC1CCCCC1 (stereo not drawn),,,,inactive
COc1cc(/C=C2\SC(=S)N(CCC(=O)Nc3cccc(O)c3)C2=O)cc(OC)c1OC,,10.2,3.66 µM (active),
Cc1cccc(NC(=S)NN2CCN(C)CC2)c1C,,19.2,,inactive
O=C(CCCO)c1ccc2c(c1)OCCO2,,-5.61,18.4 µM (active),
O=C(COC(=O)c1ccc(Cl)cc1[N+](=O)[O-])NC(=O)c1ccccc1,,-11.4,,inactive
O=C(C1=C(O)C(=O)N(CCCn2ccnc2)C1c1ccccc1)c1ccco1 (stereo not drawn),-22.1% (inactive),-0.647,,
O=C(O)c1cc2ncc(-c3[nH]ncc3[N+](=O)[O-])cn2n1,1.3% (inactive),25.8,,
O=C(Nc1ccccc1[N+](=O)[O-])C1(c2ccccc2)CCOCC1,13.6% (inactive),-9.86,,
CC(C)NC(=O)CN(C)S(=O)(=O)c1ccc(F)cc1,-5.26% (inactive),0.117,,
O=C(O)c1cccc(NC(=S)NC(NC(=O)c2cccc([N+](=O)[O-])c2)C(Cl)(Cl)Cl)c1 (stereo not drawn),-6.68% (inactive),-10.1,,
COC(=O)c1ccc(CN2CCC(CO)(Cc3cccc(OC)c3)CC2)cc1,,1.63,,inactive
C/C(CC(=O)Nc1cccc(Cl)c1C)=N\NC(=O)Cc1csc(N)n1,-3.2% (inactive),22,,
CSc1ccc(Cl)c(C(=O)N2CCOc3ccccc32)c1,3.65% (inactive),-26.8,,
COc1ccc(C(=O)NCCNc2nc3ccc(C)cc3cc2C#N)cc1,,-23.8,20.6 µM (active),
O=C(CN1CCCCC1)N1N=C(c2cccs2)CC1c1cccs1 (stereo not drawn),,18.5,,inactive

# — PubChem BioAssay AID2685 (National Center for Advancing Translational Sciences (NCATS), 2010)
